Compound activity from PubChem.
Most compounds without a hit are left out; they make up all but 3.2% or so of the library.
p53null 39C kill – p53 null cell cytotoxicity, nonpermissive temperature; 55,000 compounds, 0.97% hits; Potency, µM (highest dose often 46.1 µM), usual class: cytotoxic; H1299 p53-null (neo) cells, 39C, ATPlite viability, 24 h; AID 904; also: nearly all actives have a fitted effect of over 50% in size
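Following overnight plating at 37C (600 cells/well), H1299-neo or H1299-p53A138V cells are dosed up to 46 uM. Incubation lasts 24 hr at 39C before ATP detection.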
pS6 MEF inh – reduces mTORC1 signaling in Tsc2 and p53 null MEF cells; Tsc2-/- p53-/- MEF, phospho-rpS6 immunofluorescence/PI, 24 h; Potency, µM (doses to about 38.3 µM), hits mostly inhibitors; 44,000 compounds, 0.78% hits; also: nearly all actives have a fitted effect of over 50% in size
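Readout is phospho-S6 Alexa 488 signal normalized to PI per well, reported as % active cells with thresholds set from rapamycin (7.5 nM) and DMSO controls. Cells: Tsc2-/-, p53-/- MEFs, 24 hrs compound at 37 C; PI cell number serves as viability.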
S16 viability – cytotoxicity in S16 Pmp22-F2sN Schwann cells; S16 Pmp22-F2sN Schwann cells viability, CellTiter-Glo, 24 h; Potency, µM (doses to about 57.5 µM), most hits filed as cytotoxic; 43,000 compounds, 0.48% hits; also: nearly all actives have a fitted effect of over 65% in size
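S16 Pmp22-F2sN Schwann cells (500-1,000/well) in phenol-red-free DMEM with 10% FBS received 23 nL compound by pin tool for 24 h at 37 °C. Viability was then read as CellTiter-Glo luminescence after 15 min at room temperature.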
p53null 32C tox – selectivity test: cytotoxicity in p53 null cells, permissive temperature | AID 903 | H1299-neo p53 null cells, ATP luminescence, 24 h, 32C | Potency, µM (titrated, usually from 46.1 µM), most hits filed as cytotoxic | 55,000 compounds, 0.62% hits; also: nearly all actives have a fitted effect of over 55% in size
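Cytotoxicity: H1299-neo (no p53), 32C, 24 h treatment. Concentrations up to 46 uM. Readout cellular ATP, luminescence. Normalization to DMSO basal and tamoxifen 100 uM maximal kill.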
PMP22 txn prim – modulates PMP22 transcription in S16 Schwann cells. 43,000 compounds, 2% hits. Potency, µM (doses to about 57.5 µM), usual class: inhibitors. AID 1508649. S16 Pmp22-F2sN Schwann cells (luciferase reporters placed in the Pmp22 gene), FLuc/NLuc coincidence luminescence, 24 h; active = clear falling dose curves in both reporters; inconclusive = both reporters move, but less clearly or upward; inactive = either reporter flat; the % is the NLuc reporter signal
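Reporter cells (S16 Pmp22-F2sN, 500–1,000 per well) exposed to compounds for 24 h, 37C, 5% CO2; lysis with FLuc read after 10 min, then Stop&Glo and NLuc read after 10 min.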
NLuc saturating – counter-screen for PMP22 expression modulators: NanoLuc inhibition, saturating substrate; Potency, µM (doses to about 57.5 µM), actives largely listed as inhibitors; Secreted NLuc enzyme (filtered S16 cell medium), Nano-Glo luminescence; shares compounds with PMP22 txn prim; 690 compounds, 4% hits
NLuc Km ctr – counter-screen for PMP22 expression modulators: NanoLuc inhibition at Km. shares compounds with PMP22 txn prim. secreted NLuc enzyme, coelenterazine luminescence, Km conditions. Potency, µM (highest dose often 57.5 µM), most hits filed as inhibitors. 690 compounds, 5% hits. AID 1508639
FLuc ctr PMP22 – firefly luciferase enzyme inhibition artifact for PMP22 screen; 690 tested, under 10 active; AID 1508640; Potency, µM (top dose mostly 57.5 µM), actives largely listed as inhibitors; shares compounds with PMP22 txn prim; purified P. pyralis FLuc, luminescence, 10 min
Target sequence (P08659 whole entry, looked up): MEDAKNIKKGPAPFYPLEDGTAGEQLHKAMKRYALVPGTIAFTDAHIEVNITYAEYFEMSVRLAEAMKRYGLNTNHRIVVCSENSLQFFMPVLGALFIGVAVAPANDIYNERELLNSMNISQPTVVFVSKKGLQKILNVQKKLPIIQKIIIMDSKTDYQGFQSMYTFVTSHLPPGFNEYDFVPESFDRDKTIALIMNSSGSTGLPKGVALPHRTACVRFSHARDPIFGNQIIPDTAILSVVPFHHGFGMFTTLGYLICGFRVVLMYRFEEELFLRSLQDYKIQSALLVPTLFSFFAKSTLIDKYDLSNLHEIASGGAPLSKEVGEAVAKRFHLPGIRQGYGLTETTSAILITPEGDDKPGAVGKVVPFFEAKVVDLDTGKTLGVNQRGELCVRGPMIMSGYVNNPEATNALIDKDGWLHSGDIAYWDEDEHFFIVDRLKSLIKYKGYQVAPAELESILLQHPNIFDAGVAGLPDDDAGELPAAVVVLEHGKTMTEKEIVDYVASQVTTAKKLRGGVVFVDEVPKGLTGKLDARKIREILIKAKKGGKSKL
S16 F2sN tox cnf – S16 Schwann cell cytotoxicity, confirmatory. S16 Schwann cells viability, CellTiter-Glo ATP luminescence, 24 h. Potency, µM (top dose mostly 57.5 µM), most hits filed as cytotoxic. 690 compounds, 7% hits. shares compounds with PMP22 txn prim
PMP22 txn conf – confirmation of modulators of PMP22 gene transcription in S16 cells | shares compounds with PMP22 txn prim | S16 Schwann cells Pmp22-F2sN, dual luciferase, 24 h | Potency, µM (series often up to 57.5 µM), usual class: inhibitors | 690 compounds, 22% hits | AID 1508646; active = clear falling dose curves in both reporters; inconclusive = both reporters move, but less clearly or upward; inactive = either reporter flat; the % is the FLuc reporter signal
PMP22 prot conf – confirmation of modulators of rat PMP22 protein expression; shares compounds with PMP22 txn prim; S16 Schwann cells Pmp22-HiBiT, luminescence, 48 h; Potency, µM (titrated, usually from 27.9 µM), actives largely listed as inhibitors; 95 tested, under 10 active; AID 1508647
Target sequence (P25094 whole entry, looked up): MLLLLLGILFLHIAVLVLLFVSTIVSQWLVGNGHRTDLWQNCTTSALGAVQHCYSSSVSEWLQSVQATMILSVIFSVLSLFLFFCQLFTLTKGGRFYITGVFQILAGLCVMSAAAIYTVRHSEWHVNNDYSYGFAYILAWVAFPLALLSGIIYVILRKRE
Each line names hits and unclear results; the compound was inactive in the other large screens (follow-up assays come after a bar, where shown). Unless noted, calls follow the shape of the dose curve; as a rule, active = well fitted curve in the direction sought with a large enough effect; inconclusive = small, poorly fitted or top-dose-only effect, or another doubt; inactive = no such curve, though single readings can be large; an effect the other way counts as inactive or inconclusive.

Cc1ccc(Cl)cc1NC(=O)Cn1c(=O)n(CCC(=O)N2CCc3ccccc3C2)c(=O)c2ccccc21	none
CCn1c(=O)cc(OCC(=O)N2CCN(c3ccccc3OC)CC2)c2ccccc21	PMP22 txn prim 17µM | NLuc saturating inactive | NLuc Km ctr inactive | FLuc ctr PMP22 inactive | S16 F2sN tox cnf inactive | PMP22 txn conf inactive
COC(=O)c1c(-c2ccc(Cl)cc2)noc1N1CCN(c2ccc(C)cc2C)CC1	p53null 39C kill inconclusive, S16 viability inconclusive, PMP22 txn prim 10µM | NLuc saturating inactive | NLuc Km ctr inactive | FLuc ctr PMP22 inactive | S16 F2sN tox cnf inconclusive | PMP22 txn conf 19.3µM
Cc1ccc(Cl)cc1NC(=O)c1cc(-c2ccc3c(c2)OCCO3)on1	p53null 39C kill inconclusive, p53null 32C tox inconclusive
O=C(NCc1ccccc1)c1cccc(Nc2nc3ccccc3n3nnnc23)c1	S16 viability inconclusive, PMP22 txn prim 13µM | NLuc saturating inactive | NLuc Km ctr inactive | FLuc ctr PMP22 inactive | S16 F2sN tox cnf 22µM | PMP22 txn conf 14µM
O=C(CCS(=O)(=O)c1ccc(Br)s1)Nc1cc(C(F)(F)F)cc(C(F)(F)F)c1	p53null 39C kill inconclusive, S16 viability inconclusive, PMP22 txn prim 20µM | NLuc saturating inactive | NLuc Km ctr inactive | FLuc ctr PMP22 inactive | S16 F2sN tox cnf inconclusive | PMP22 txn conf inconclusive
CCN(CC)c1ccc(NC(=O)CCCN2C(=O)C(c3ccccc3)Oc3cccnc32)c(C)c1 (configuration not stated)	PMP22 txn prim 14.5µM | NLuc saturating inactive | NLuc Km ctr inconclusive | FLuc ctr PMP22 inactive | S16 F2sN tox cnf inactive | PMP22 txn conf inconclusive
CCCC(=O)Nc1cccc(-c2nc3ncccc3o2)c1	none (no result: S16 viability, PMP22 txn prim)
CC(C)OCCCNC(=O)c1ccc(-n2c(-c3ccccc3)cc3c2CCCC3)cc1	PMP22 txn prim 13µM | NLuc saturating inactive | NLuc Km ctr inactive | FLuc ctr PMP22 inactive | S16 F2sN tox cnf inactive | PMP22 txn conf inconclusive
CN1C(=O)c2ccccc2Sc2ccc(NC(=O)COc3ccccc3)cc21	PMP22 txn prim 11.9µM | NLuc saturating inconclusive | NLuc Km ctr inconclusive | FLuc ctr PMP22 inactive | S16 F2sN tox cnf inactive | PMP22 txn conf inactive
NS(=O)(=O)c1ccc2nc(NC(=O)COc3ccc(Cl)cc3Cl)sc2c1	none
COc1ccc(NCc2cc3cc4c(cc3n(CC(=O)Nc3ccc(F)cc3F)c2=O)OCO4)cc1	PMP22 txn prim 17.9µM | NLuc saturating inconclusive | NLuc Km ctr inactive | FLuc ctr PMP22 inactive | S16 F2sN tox cnf inactive | PMP22 txn conf inactive
O=C(NCCCN1CCN(c2cccc(Cl)c2)CC1)c1sc2ncccc2c1-n1cccc1	S16 viability inconclusive, PMP22 txn prim inconclusive
CC(=O)Nc1ccc(-c2nnc3n(CC(C)C)c(=O)c4ccccc4n23)cc1	PMP22 txn prim inconclusive | NLuc saturating inconclusive | NLuc Km ctr inactive | FLuc ctr PMP22 inactive | S16 F2sN tox cnf inactive | PMP22 txn conf inactive
CCOC(=O)C1CCN(c2nc(-c3ccc(Br)cc3)nc3ccccc23)CC1	S16 viability inconclusive, PMP22 txn prim 15µM | NLuc saturating inactive | NLuc Km ctr inactive | FLuc ctr PMP22 inactive | S16 F2sN tox cnf inactive | PMP22 txn conf inactive
Cc1ccccc1Cn1nnc2c(=O)[nH]c(C3CCN(C(=O)c4ccc(F)cc4)CC3)nc21	PMP22 txn prim 10.1µM | NLuc saturating inconclusive | NLuc Km ctr inactive | FLuc ctr PMP22 inactive | S16 F2sN tox cnf inactive | PMP22 txn conf inactive
COc1cccc(C(=O)Nc2nnc(C(C)C)s2)c1	none (no result: pS6 MEF inh, S16 viability, PMP22 txn prim)
Cc1ccc2onc(CNC(=O)NCc3cccc(Cl)c3)c2c1	none
CC(=O)Nc1cccc(-c2nnc(SCC(=O)c3cc([N+](=O)[O-])ccc3Br)o2)c1	p53null 39C kill inconclusive, pS6 MEF inh inconclusive, S16 viability inconclusive, PMP22 txn prim 12.1µM | NLuc saturating 10.9µM | NLuc Km ctr 12.2µM | FLuc ctr PMP22 inconclusive | S16 F2sN tox cnf inactive | PMP22 txn conf 17.2µM
CCCCCn1c(=O)[nH]c2cc(C(=O)Nc3cc(OC)cc(OC)c3)ccc2c1=O	PMP22 txn prim inconclusive
CCc1ccccc1Nc1cc(C(=O)NC(C)c2ccccc2)c2ccccc2n1 (configuration not stated)	PMP22 txn prim inconclusive
Cc1ccc(C)n1-c1nnc(N2CCCC(C(=O)NCc3ccccc3)C2)s1 (configuration not stated)	PMP22 txn prim inconclusive
CCOc1ccc(-n2ccnc2SCC(=O)Nc2nc3ccc(C)cc3s2)cc1	PMP22 txn prim 8.9µM | NLuc saturating inactive | NLuc Km ctr inconclusive | FLuc ctr PMP22 inactive | S16 F2sN tox cnf inactive | PMP22 txn conf inactive
COc1ccc(OC)c(NC(=O)Cn2cnc3onc(-c4ccc(Cl)cc4)c3c2=O)c1	PMP22 txn prim 5.15µM | NLuc saturating inactive | NLuc Km ctr inactive | FLuc ctr PMP22 inactive | S16 F2sN tox cnf inactive | PMP22 txn conf inconclusive
